Screening results (PubChem)
IMPase inh: IMPase inhibition in cells. P97697. CHO-M1 cells, IP1 accumulation, HTRF TR-FRET ratio. inhibition (IP1 accumulation), % at 46.1 µM. 120,000 tested, under 10 active. AID 901; active means well fitted curve in the direction sought with a large enough effect in the signal ratio, not every such curve was filed as active; inconclusive means small, poorly fitted or top-dose-only effect, or a change in a side signal; inactive means no such curve, though single readings can be large or run the other way; the % refers to the signal ratio;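 further: cells stimulated with carbachol in lithium chloride buffer; higher means more IMPase inhibition seen as more IP1 and lower FRET ratio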
Target sequence (P97697 whole entry, looked up): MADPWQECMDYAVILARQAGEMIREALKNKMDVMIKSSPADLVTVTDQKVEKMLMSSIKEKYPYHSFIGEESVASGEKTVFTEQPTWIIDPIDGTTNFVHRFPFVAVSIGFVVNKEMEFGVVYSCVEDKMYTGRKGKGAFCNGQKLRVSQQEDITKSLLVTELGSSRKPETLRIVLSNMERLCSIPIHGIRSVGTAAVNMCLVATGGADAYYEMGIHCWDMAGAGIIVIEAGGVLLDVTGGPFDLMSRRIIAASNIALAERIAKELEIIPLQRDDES
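Carbachol-driven Gq signalling in CHO-M1 cells (2000/well) generates IP1. Compounds that block IMPase raise IP1 and so reduce the FRET signal from Eu-anti-IP1 and d2-IP1 after a 10 min room-temperature lysis.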
ALDH1A1 inh: blocks purified human ALDH1A1 activity | Purified ALDH1A1, NADH fluorescence, propionaldehyde substrate | Potency, µM (doses to about 75.3 µM), usual class: inhibitors | hit rate 7.3% among 220,000
HPGD inh: inhibitors of human 15-hydroxyprostaglandin dehydrogenase (HPGD). purified HPGD, NADH fluorescence kinetic, PGE2 substrate. Potency, µM, hits mostly inhibitors. hit rate 4.3% among 150,000
Target sequence (P15428 whole entry, looked up): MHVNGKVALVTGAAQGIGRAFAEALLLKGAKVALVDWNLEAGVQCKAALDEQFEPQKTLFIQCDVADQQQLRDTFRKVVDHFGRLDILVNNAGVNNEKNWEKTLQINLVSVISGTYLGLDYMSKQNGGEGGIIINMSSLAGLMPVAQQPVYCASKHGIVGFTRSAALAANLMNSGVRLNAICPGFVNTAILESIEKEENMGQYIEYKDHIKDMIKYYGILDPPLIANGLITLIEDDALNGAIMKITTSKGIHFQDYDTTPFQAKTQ
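NADH formation kinetics: reaction with 30 uM PGE2 and 1 mM NAD+ (final), 20 nM enzyme, Tris-HCl pH 8 with Tween 20, after 15 min compound preincubation at room temperature. Fluorescence change, last versus first of five reads.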
Of the large screens only hits and unclear results are named; the others gave an inactive call. Shown are actives, neighbours in structure and some others; about 9% of the full set was active somewhere. Unless noted, the call rests on the fitted dose curve; in most records, active means well fitted inhibition curve with a large enough effect (not every such curve was filed as active); inconclusive means small, poorly fitted or top-dose-only effect, or another doubt; inactive means no such curve, though single readings can be large or run the other way.

Cc1[nH][nH]c(=O)c1C(c1ccc(-c2ccc(Cl)cc2Cl)o1)c1c(C)[nH][nH]c1=O	ALDH1A1 inh inconclusive, HPGD inh inconclusive
O=C(Sc1nnnn1C1CCCCC1)c1cccs1	ALDH1A1 inh 10µM, HPGD inh 25µM
CCCC(=O)C1=C(O)C(c2cccc(Oc3ccccc3)c2)CCC1=O (stereo not given)	none (no result: IMPase inh, HPGD inh)
N#C/C(=C(\O)c1ccco1)c1ccccn1	ALDH1A1 inh 25µM
Cc1nc2c(=O)n(-c3ccc(F)c(Cl)c3)nc(C)c2s1	none (no result: IMPase inh, HPGD inh)
CC1(C)CC(=O)/C(=C(/O)CCCN2C(=O)c3ccccc3C2=O)C(=NC(C)(C)C)C1	none (no result: IMPase inh, HPGD inh)
CN(C)c1ccc(NS(=O)(=O)c2ccc(Cl)cc2)cc1	ALDH1A1 inh inconclusive
CC1=CC(c2ccccc2)n2nc(NS(=O)(=O)c3ccc(C)cc3)nc2N1 (stereo not given)	ALDH1A1 inh 0.63µM, HPGD inh inconclusive
O=C(NCc1ccccc1F)C1CCN(C(=O)c2sccc2-n2cccc2)CC1	ALDH1A1 inh 2.5µM (no result: IMPase inh, HPGD inh)
CC1=NN(C(N)=S)C(=O)C1N=Nc1ccccc1C (stereo not given)	IMPase inh inconclusive, ALDH1A1 inh 5µM
O=C(N/N=C\c1ccc2c(c1)OCO2)c1ccco1	none (no result: HPGD inh)
O=C1CCCN1CC(O)CS(=O)(=O)c1ccc(Cl)cc1 (stereo not given)	none
O=C(COc1cccc(Br)c1)N/N=C1\CCSC1	ALDH1A1 inh 4.5µM (no result: IMPase inh, HPGD inh)
COc1ccccc1NS(=O)(=O)c1ccc(NC(=O)c2nc3nc(C)cc(C(F)F)n3n2)cc1	HPGD inh inconclusive
Cc1ccc2nc(/C(C#N)=C\c3cc(O)ccc3[N+](=O)[O-])[nH]c2c1	none (no result: IMPase inh, HPGD inh)
O=C(NCC1CCCO1)C1CCC(=O)N1Cc1ccc(F)cc1 (stereo not given)	none
Cc1ccccc1-n1c(SCC(=O)N2CCN(c3ccccc3)CC2)nnc1-c1ccncc1	ALDH1A1 inh inconclusive
CCCN(CCC)C(=O)c1ccc2c(c1)OCO2	HPGD inh 25.1µM
CC(C)CCN(CCC(C)C)C(CO)(CO)CO	ALDH1A1 inh 28µM (no result: IMPase inh, HPGD inh)
O=C(CN1C(=O)S/C(=C\c2ccc(Cl)cc2)C1=O)NNC(=O)c1ccccc1O	none (no result: IMPase inh)
Cc1cc2nccc(-c3ccc(Cl)c([N+](=O)[O-])c3)n2n1	none (no result: IMPase inh, HPGD inh)
COC(=O)c1sc(NC(=O)c2ccc(C)o2)nc1C	HPGD inh inconclusive (no result: IMPase inh)
CC(C)=CC1C=C(C)C(C)C2C(=O)NNC(=O)C12 (stereo not given)	ALDH1A1 inh 3.5µM
COc1ccc(N2CCN(Cc3nc4c(c(=O)n(C)c(=O)n4C)n3CCc3ccccc3)CC2)cc1	ALDH1A1 inh inconclusive
CCN(CC)S(=O)(=O)c1ccc(N2CCOCC2)c(NC(=O)c2cccc3ccccc23)c1	ALDH1A1 inh 13µM (no result: IMPase inh)
OCCSc1ncnc2c1oc1ccccc12	ALDH1A1 inh inconclusive, HPGD inh 25µM
CCC(NC(=O)c1ccccc1NC(=O)c1ccco1)C(=O)NNC(=O)c1ccc(OC)cc1 (stereo not given)	none (no result: IMPase inh)
Cc1cc(NC(=O)c2cc(C(C)C)on2)nn1Cc1ccc(Cl)cc1	none
COc1ccc(NC(=O)C(=O)N2N=C3CCCCC3C2(O)C(F)(F)F)cc1 (stereo not given)	ALDH1A1 inh 2.82µM (no result: IMPase inh, HPGD inh)
O=C(O)Cc1sc(NCc2ccco2)nc1-c1ccccc1	ALDH1A1 inh 3.5µM (no result: IMPase inh, HPGD inh)
CCn1c(C)nc2cc(C(=O)NNC(=S)Nc3ccccc3)ccc21	none (no result: IMPase inh, HPGD inh)
COc1ccc(NC(=S)Nc2ccc(OC(F)F)cc2)cn1	none (no result: IMPase inh, HPGD inh)
NCCCNc1ccc([N+](=O)[O-])cc1C(F)(F)F	none (no result: IMPase inh, HPGD inh)
Cc1cc(O)c(C(C)C)cc1NC1=NS(=O)(=O)c2ccccc21	ALDH1A1 inh inconclusive
Cc1ccc(NCC(=O)N/N=C/c2cc3ccccc3nc2Cl)cc1	IMPase inh inconclusive, ALDH1A1 inh 10µM
CCOC(=O)c1[nH]c2ccc(OC)cc2c1NC(=O)/C=C/c1ccc2c(c1)OCO2	HPGD inh inconclusive (no result: IMPase inh)
O=C(O)Cn1nnnc1SCC(=O)Nc1ccc(F)cc1F	none (no result: IMPase inh, HPGD inh)
COC(=O)c1ccc(CNC(=O)COC(=O)COc2ccc(OC)cc2)cc1	none (no result: IMPase inh, HPGD inh)
CCOc1cccc(C(=O)Nc2ccncc2)c1	none (no result: IMPase inh, HPGD inh)
CCC1Oc2ccc(C)cc2N(CC(=O)N(Cc2ccc(C)o2)C2CC(C)(C)NC(C)(C)C2)C1=O (stereo not given)	none (no result: IMPase inh)
Cc1nc2[nH]c(=O)[nH]c(=O)c2[nH]1	none (no result: IMPase inh)
C[C@@H]1C[C@](C)(C(=O)c2ccc3c(c2)OCO3)C=C1c1ccc2c(c1)OCO2	none (no result: IMPase inh)
CCc1ccccc1NC(=O)Cn1c(=O)n(CC(=O)NCCc2ccccc2)c(=O)c2ccccc21	none (no result: ALDH1A1 inh, HPGD inh)
CCC(C)O (stereo not given)	none (no result: IMPase inh)
CC1CCCCN1C(=O)CSc1nnc(Cc2ccccc2)n1C (stereo not given)	none
CC(=O)Nc1ccccc1NC(=O)c1ccc(C)c(C)c1	none (no result: IMPase inh, HPGD inh)
COC(=O)c1ccc(NS(=O)(=O)c2cc(C)ccc2OC)cc1	HPGD inh inconclusive
COc1ccc(NC(=O)N2CCCC3(CCN(C(=O)c4ccco4)CC3)C2)cc1	none (no result: IMPase inh)
CCOc1ccc(CNC23CN4CN(CN(C4)C2)C3)cc1	none
Cc1nc2ccccc2nc(C)c1=NO	ALDH1A1 inh 22.4µM
Cc1ccc(S(=O)(=O)N2CCN(C(=O)CN3CCc4ccccc4C3)CC2)cc1	ALDH1A1 inh 14.1µM
Cc1cc(NC(=O)CCC(=O)N(c2ccccc2)C2(C(=O)NC3CCCCC3)CCCC2)no1	none
COc1ccc(S(=O)(=O)NCCSCc2ccco2)cc1Cl	ALDH1A1 inh 20µM
Cc1ccc(S(=O)(=O)N2CCC(=O)N(CCOC(=O)Nc3ccc(C)c(C)c3)CC2)cc1	none (no result: IMPase inh)
Cc1ccc(-n2nnnc2SCC(=O)NC2CCCc3ccccc32)cc1 (stereo not given)	ALDH1A1 inh 7.9µM
Cn1c(=O)c2c(nc(CN3CCN(C(=O)c4ccco4)CC3)n2CCc2ccccc2)n(C)c1=O	ALDH1A1 inh 12.6µM
CCOc1ccc(NC(=S)NCCCN2CCOCC2)cc1	none (no result: IMPase inh, HPGD inh)
COc1ccc2cc(C(=O)c3ccccc3)c(=O)oc2c1	ALDH1A1 inh 14.1µM
O=C(CSc1nnnn1C1CCCCC1)Nc1ccc2c(c1)OCO2	ALDH1A1 inh 7.9µM
CN1CCN(C(=O)c2ccc(COc3ccc(Cl)cc3Cl)cc2)CC1	HPGD inh 2.8µM
CCc1cccc(CC)c1NC(=O)CSc1nc2ccc(N3C(=O)C4C(C3=O)[C@H]3C=C[C@@H]4C3)cc2s1 (stereo not given in full)	ALDH1A1 inh 18µM, HPGD inh 20µM
Fc1cccc(F)c1/C=N/NC(=S)Nc1cccnc1	none (no result: IMPase inh, HPGD inh)
O=C1C2C3C=CC(CO)(O3)C2C(=O)N1c1ccc(-c2ccccc2)cc1 (stereo not given)	ALDH1A1 inh 0.13µM, HPGD inh 1.4µM
O=C(CSc1nc2[nH]ncc2c(=O)[nH]1)c1ccccc1	none (no result: IMPase inh, HPGD inh)
Cc1nn(-c2cccc(Cl)c2)c2c1C(c1ccncc1)C(C#N)=C(N)O2 (stereo not given)	ALDH1A1 inh 10µM
Oc1ccc(C2CNCCc3c2cc(O)c(O)c3Cl)cc1 (stereo not given)	ALDH1A1 inh inconclusive (no result: IMPase inh)
CN(CCO)c1cc(N2CCC3(CC2)OCCO3)c2nonc2c1[N+](=O)[O-]	none (no result: IMPase inh)
CCOC(=O)c1c(C)cc(O)c(C)c1O	none (no result: IMPase inh)
CC(C)C(=O)Nc1ccc(-c2csc(-c3ccccc3)n2)cc1	none
Cc1cccc(N(CC(O)CON=C2c3ccccc3-c3ccccc32)S(C)(=O)=O)c1 (stereo not given)	none
COc1cc(OC)c(C2C(C#N)=C(N)Oc3cc(C)n(CCCN4CCOCC4)c(=O)c32)cc1OC (stereo not given)	ALDH1A1 inh inconclusive
